Experimental data taken from PubChem BioAssay (NCI).
About 83,000 compounds went through this panel and 20% of them were active in at least one assay; those are over-represented in the sample as a whole.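 Activity criterion: percent growth below 10, measured after cells in 96-well plates were exposed to a single compound concentration for 48 hours.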 Values without a mark were called inactive. Activity calls are given as the source filed them. *1 amine or outer side, *2 acyl side, *3 side chain or, on linkers, in order; H or OH if unused. Where a SMILES comes first, the peptide text is derived from it. Bridges are numbered along the chain shown (N, C = ends). Roman numbers before positions name the chains, in order. [ ]: non-standard residue; d: D form. ξ: configuration not given here. Actinocin(1to9) = Cc1c2oc3c(C)ccc(C(=O)[*:2])c3nc-2c(C(=O)[*:1])c(N)c1=O; NMeV = CN[CH](C(=O)O)C(C)C; ξD = NC(CC(=O)O)C(=O)O; Sar = CNCC(=O)O

Experiments:
Test in all cases: NCI-60 one-dose screen, 48 h (100 = growth as untreated, 0 = no growth, -100 = all killed)
Conditions in all cases: 10 µM unless noted
SR leukemia = tested on: SR leukemia
RPMI-8226 leukemia = tested on: RPMI-8226 leukemia
OVCAR-5 ovarian = tested on: OVCAR-5 ovarian
SK-OV-3 ovarian = tested on: SK-OV-3 ovarian
IGROV1 ovarian = tested on: IGROV1 ovarian
OVCAR-3 ovarian = tested on: OVCAR-3 ovarian
NCI/ADR-RES ovarian = tested on: NCI/ADR-RES ovarian
OVCAR-4 ovarian = tested on: OVCAR-4 ovarian
HS 578T breast = tested on: HS 578T breast
OVCAR-8 ovarian = tested on: OVCAR-8 ovarian

| SMILES | growth (SR leukemia) | growth (RPMI-8226 leukemia) | growth (OVCAR-5 ovarian) | growth (SK-OV-3 ovarian) | growth (IGROV1 ovarian) | growth (OVCAR-3 ovarian) | growth (NCI/ADR-RES ovarian) | growth (OVCAR-4 ovarian) | growth (HS 578T breast) | growth (OVCAR-8 ovarian) |
| --- | --- | --- | --- | --- | --- | --- | --- | --- | --- | --- |
| COc1cc(NCc2ccc3nc(N)nc(N)c3c2C)cc(OC)c1OC (tested in a mixture with another compound) | 31.7% | 41.7% | 36.9% | 58% | -10.2% (active) | 55.3% | 32.2% | – | – | – |
| Cc1ccc(/C=C2\CNC/C(=C\c3ccc(C)cc3)C2=O)cc1 | -2.99% (active) | -30.6% (active) | -28.4% (active) | 30.5% | -71.2% (active) | -58.5% (active) | -51.3% (active) | 9.79% (active) | – | – |
| O=C(O)c1cc2c(s1)C(=O)c1sccc1C2=O | -12.3% (active) | 74.3% | 78.3% | 115% | 56.3% | -18.6% (active) | 15.1% | -6.65% (active) | -18.8% (active) | – |
| C1=C(c2ccccc2)c2ccccc2C1 | 93.6% | – | 92% | 109% | 101% | 106% | 101% | 105% | 95.2% | 114% |
| COc1ccc2c(c1OC)OCC(CN(C)C)C2=O (stereo unspecified) | 78.2% | -40.8% (active) | 92.9% | 108% | 93.3% | 92.4% | 106% | -50.8% (active) | 106% | – |
| CCC(=O)c1cc([N+](=O)[O-])c(Br)s1 | -19.5% (active) | – | 99% | 95.8% | 105% | 82.4% | 105% | 109% | – | 91.4% |
| CCC(C)C1NC(=O)C(NC(=O)c2c3nc4c(C(=O)NC5C(=O)NC(C(C)CC)C(=O)N6CCCC6C(=O)N(C)CC(=O)N(C)C(C(C)C)C(=O)OC5C)ccc(C)c4oc-3c(C)c(=O)c2N)C(C)OC(=O)C(C(C)C)N(C)C(=O)CN(C)C(=O)C2CCCN2C1=O (stereo unspecified) (I: TIP[Sar][NMeV] / II: TIP[Sar][NMeV]; ester I:1-I:C, II:1-II:C; linker I:N-II:N via Actinocin(1to9); configuration not given here) | 5.31% (active) | -18.8% (active) | -76.6% (active) | 18.2% | -32.4% (active) | 1.47% (active) | -42.7% (active) | -1.07% (active) | – | – |
| CN(C)c1ccc2cc3c(cc2c1)Oc1ccccc1N3.[Cl][Zn][Cl] | 12.5% | 48.9% | – | 106% | 78.5% | 17.6% | 86.2% | 64% | 106% | 70.2% |
| N#CC1c2ccccc2C=CN1C(=O)CCCl (stereo unspecified) | 5.98% (active) | 24.3% | 108% | 97.2% | 95.3% | 91.4% | 102% | 108% | 104% | – |
| O=C(/C=C/C(Cl)(Cl)Cl)Nc1ccc(Cl)cc1 | 40.1% | 75.3% | 93.7% | 110% | -76.5% (active) | 119% | 95.5% | 115% | 105% | – |
| Cc1cc(I)nc2ccccc12 | 107% | – | 100% | 109% | 104% | 130% | 109% | 112% | – | 107% |
| Oc1ccc2ccccc2c1N=Nc1ccccn1 | 8.18% (active) | – | 46.8% | 33.6% | 25% | 20.7% | 0.488% (active) | -6.48% (active) | – | 15.6% |
| O=C(OC12CC3CC(CC(C3)C1)C2)c1ccc(NCc2cc(O)ccc2O)cc1 | -19.4% (active) | -36% (active) | -63.4% (active) | 45.7% | -81.4% (active) | -90.3% (active) | -79.1% (active) | -85.5% (active) | – | – |
| CCN(CC)c1ccc(/C=C\C(=O)c2ccc(NC(C)=O)cc2)cc1 | – | 76.9% | 68.5% | 69.2% | 75.5% | 104% | 37.9% | 90.6% | 55.1% | 76% |
| COc1cc(/C=C/C(=O)CC(=O)/C=C/c2ccc(O)c(OC)c2)ccc1O | -5.89% (active) | -30.3% (active) | 61.1% | 75.3% | – | – | 37.2% | 65.8% | – | – |
| C/C=C/c1cc2c(c(=O)o1)C(=O)[C@@H](O)[C@H](C)O2 | 11.9% | -45.7% (active) | 87.5% | 109% | -46.9% (active) | 47.5% | 86% | -12.6% (active) | 93.4% | – |
| COc1ccc(/C=C2/C(=O)ON=C2C)cc1 | 115% | 99.1% | – | 100% | 115% | 111% | 115% | 115% | – | 105% |
| NCC(=O)NC(CC(=O)O)C(=O)O (stereo unspecified) (H-Gly-[ξD]-OH) | – | 111% | 107% | 108% | 107% | 125% | 104% | 104% | 99% | 107% |
| NNc1ccc(Cl)cc1Cl | 57.3% | – | 88.8% | 69.7% | – | – | 53.5% | 89.2% | 84.1% | 52.7% |
| CCC1C[N+]2=C(c3cc(OC)c(OC)cc3CC2)c2c1cc1n2CCc2cc(OC)c(OC)cc2-1 (stereo unspecified) | – | 11.6% | 79.7% | 94.9% | – | 10% | 101% | 14.7% | 42.4% | 32.4% |
| Nc1nc2ncc(CNc3ccc(C(=O)NC(CCC(=O)NC(CCC(=O)NC(CCC(=O)NC(CCC(=O)NC(CCC(=O)O)C(=O)O)C(=O)O)C(=O)O)C(=O)O)C(=O)O)cc3)nc2c(=O)[nH]1 (stereo unspecified) | – | 112% | 110% | 101% | 103% | – | 119% | 111% | – | 101% |
| CN(C)CC(C)(CN(C)C)C(=O)/C=C/c1c(Cl)cccc1Cl | – | -4.62% (active) | 53.1% | 91.9% | 73.6% | -31.3% (active) | -29.7% (active) | 62.2% | 71.9% | -26.2% (active) |
| CCCCCCCCCCCC[S+](C)CC(=O)[O-] (stereo unspecified) | – | 26.6% | 56.5% | 41.3% | 12.8% | 57.6% | 99.8% | 48.1% | 36.7% | 45.5% |
| CC(C)(C)c1ccc(CCO)cc1 | – | 112% | 91.4% | 100% | – | 116% | 101% | 99.4% | 135% | 95.8% |
| O=C(/C=C/c1ccccc1)c1ccccc1O | – | 26.6% | 91.1% | 107% | 76.5% | 89% | 93.8% | 87.6% | 94.7% | 87.7% |
| COc1cc(NC(=O)C2=C(C)NC(C)=C(C(=O)Nc3cc(OC)c(Cl)cc3OC)C2c2cccc([N+](=O)[O-])c2)c(OC)cc1Cl | – | 25.6% | 34.4% | 52.1% | 11.4% | – | 22% | 39.4% | 8.61% (active) | 38.3% |
| CCCCCCCCCCCC[N+]1(CCCCCCCCCCCC)CCCC(C)C1 (stereo unspecified) | – | -63.1% (active) | -98.3% (active) | -96.2% (active) | – | -88.7% (active) | 19.6% | -86.3% (active) | -40.8% (active) | -92.1% (active) |
| Cc1ccc2c(c1)sc(-c1ccc(N(C)C)cc1)[n+]2C | – | -56.7% (active) | 14.4% | -14.2% (active) | 8.14% (active) | -14.8% (active) | 81.3% | 20.3% | – | 16.3% |
